“And” between values parts separate entries of the source, which are not always exact repeats. Equal values may be shown once. Inconclusive results are not listed. A call without a number means that no potency is given here. The source made the active and inactive calls. Calls follow the shape of the dose curve; as a rule, active = well fitted inhibition curve with a large enough effect; inconclusive = small, poorly fitted or top-dose-only effect; inactive = flat fitted curve, though single readings scatter.
Each molecule was assayed on astro (assay: Drug repurposing screens with cells derived from glioblastoma tumor samples (AID 1345199; also: nearly all actives have a fitted effect of over 40% in size)). Conditions: viability, ATP luminescence, 48 h; series mostly up to 45.9 µM.
Method: CD133+ cells were isolated from GBM patient biopsies and cultured as neurospheres. Neurospheres from four patients were used to screen the NCATS pharmaceutical collection (NPC) library of approved drugs and bioactive compounds. […] The neurospheres were incubated with drugs for 48 hours in 1536-well format, then assayed with an ATP content cell viability assay. […] These hits were cherry picked to confirm activity in the four original GBM lines screened plus three other slower growing GMB lines (unable to yield enough cells for a full primary screen). Variable activities of the confirmed primary hits in the different GBM patient lines were observed. The patient line 206 responded to the greatest number of compounds and line 923 responded to the least amount of active compounds.
`CC1(C)O[C@H]2C[C@@H]3[C@H]4CCC5=CC(=O)C=C[C@]5(C)[C@@]4(F)[C@@H](O)C[C@]3(C)[C@]2(C(=O)CO)O1` was tested, and the Potency was “inactive”. For `NC[C@@H]1O[C@@H](O[C@H]2[C@@H](O)[C@H](O[C@@H]3[C@@H](O)[C@@H](N)C[C@H](N)[C@H]3O[C@H]3O[C@H](CN)[C@@H](O)[C@@H](O)[C@H]3N)O[C@H]2CO)[C@H](N)[C@@H](O)[C@@H]1O`, the Potency was “inactive”. For `O=C(CCCCCCC(=O)Nc1ccccc1)NO`, the Potency was 10 µM (active) and 8.91 µM (active). In the case of `Cc1cnc(C(=O)O)c[n+]1[O-]`, the Potency is reported as “inactive”. For `CC/C(=C(\c1ccccc1)c1ccc(OCCN(C)C)cc1)c1ccccc1`, the Potency was 25.1 µM (active). `CCN(CC)C(=O)c1ccc(O)c(OC)c1` was tested, and the Potency was “inactive”. With `COC(=O)[C@@H]1[C@H]2C[C@H]3c4[nH]c5ccccc5c4CCN3C[C@@H]2CC[C@@H]1O` the Potency was “inactive”. In the case of `CC(=O)N[C@@H](CS)C(=O)O`, the Potency is reported as “inactive”. With `CN(C)CCC(c1ccccc1)c1ccccn1` (stereo not given) the Potency was “inactive”. For `C[C@@H](O)[C@H]1C(=O)N2C(C(=O)O)=C(S[C@@H]3CN[C@H](C(=O)N(C)C)C3)[C@H](C)[C@H]12`, the Potency was “inactive”. In the case of `NC(N)=Nc1nc(CSCC/C(N)=N/S(N)(=O)=O)cs1`, the Potency is reported as “inactive”. In the case of `CCOC(=O)O[C@]1(C(=O)OCCl)CC[C@@H]2[C@H]3CCC4=CC(=O)C=C[C@]4(C)[C@@H]3[C@@H](O)C[C@@]21C`, the Potency is reported as “inactive”. With `CCN(CC)CCOC(=O)c1ccc(N)cc1` the Potency was “inactive”. `CC(=O)Oc1cc2c(s1)CCN(C(C(=O)C1CC1)c1ccccc1F)C2` (stereo not given) was tested, and the Potency was “inactive”. In the case of `OC[C@@H](O)[C@H](O)[C@H](O)[C@@H](O)CO`, the Potency is reported as “inactive”. `C[N+](C)(C)CCCCCC[N+](C)(C)C` was tested, and the Potency was “inactive”. For `Clc1ccc(Cn2c(CN3CCCC3)nc3ccccc32)cc1`, the Potency was “inactive”. With `Cc1cccc(C)c1OCC(C)N` (stereo not given) the Potency was “inactive”. In the case of `CC(=O)CCCCn1c(=O)c2c(ncn2C)n(C)c1=O`, the Potency is reported as “inactive”. With `CC1=C(/C=C/C(C)=C/C=C/C(C)=C/C(=O)Nc2ccc(O)cc2)C(C)(C)CCC1` the Potency was 11.2 µM (active). With `N#C[C@H]1C[C@H]2C[C@@H]2N1C(=O)[C@@H](N)C12CC3CC(CC(O)(C3)C1)C2` the Potency was “inactive”. With `O=C(O)Cc1cccc2ccccc12` the Potency was “inactive”. With `CC(C)(C)c1ccc(C(O)CCCN2CCC(C(O)(c3ccccc3)c3ccccc3)CC2)cc1` (stereo not given) the Potency was 35.5 µM (active) and 20 µM (active). For `C[N+]1(C)[C@@H]2CC(OC(=O)[C@H](CO)c3ccccc3)C[C@H]1[C@H]1O[C@@H]12` (stereo not given in full), the Potency was “inactive”. For `O=C(NCCN1CCOCC1)c1ccc(Cl)cc1`, the Potency was “inactive”. For `NCCS`, the Potency was “inactive”. With `COc1cc2ncnc(Nc3ccc(F)c(Cl)c3)c2cc1OCCCN1CCOCC1` the Potency was 20 µM (active). `O=C(O)CCc1nc(-c2ccccc2)c(-c2ccccc2)o1` was tested, and the Potency was “inactive”. With `CCCCC1C(=O)N(c2ccccc2)N(c2ccccc2)C1=O` the Potency was “inactive”. For `CN(C)c1cc(NC(=O)CNC(C)(C)C)c(O)c2c1C[C@@H]1C[C@H]3[C@H](N(C)C)C(=O)C(C(N)=O)=C(O)[C@@]3(O)C(=O)C1=C2O`, the Potency was “inactive”. In the case of `CC(C(=O)O)c1ccc(-c2ccccc2)c(F)c1` (stereo not given), the Potency is reported as “inactive”. In the case of `CCCNC(=O)NS(=O)(=O)c1ccc(Cl)cc1`, the Potency is reported as “inactive”. For `CCN1CCC[C@H]1CNC(=O)c1cc(S(N)(=O)=O)ccc1OC`, the Potency was “inactive”. In the case of `Cc1nnc(C(C)C)n1C1C[C@H]2CC[C@@H](C1)N2CC[C@H](NC(=O)C1CCC(F)(F)CC1)c1ccccc1` (stereo not given in full), the Potency is reported as “inactive”. `CCN(CC)CCNC(=O)c1ccc(N)cc1` was tested, and the Potency was “inactive”. For `CCn1cc(C(=O)O)c(=O)c2ccc(C)nc21`, the Potency was “inactive”. `O=C1NCC2(CCN(CCc3ccccc3)CC2)O1` was tested, and the Potency was “inactive”. `O=C1NC(=O)C(c2ccccc2)(c2ccccc2)N1` was tested, and the Potency was “inactive”. For `COc1ccccc1N1CCN(CCCNc2cc(=O)n(C)c(=O)n2C)CC1`, the Potency was “inactive”. For `O=c1[nH]cnc2c1ncn2[C@H]1CC[C@@H](CO)O1`, the Potency was “inactive”.
Potency is read from the fitted curve at half-maximal effect.
